ADAM10 inh = human ADAM10 inhibitors, primary screen, biochemical, QFRET, HTS | hit rate 0.62% among 370,000 | inhibition, % at 7 µM | recombinant ADAM10, EDANS/DABCYL FRET peptide cleavage, 3 h | Disintegrin and metalloproteinase domain-containing protein 10 (Homo sapiens), O14672;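 active = inhibition above a per-campaign cutoff equal to the mean of compounds falling between control-based bounds plus 3 SD, cut at about 20% in these data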;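 also: 0% = DMSO wells while the 100% control is not disclosed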
Target sequence (O14672 214-748 limits assumed): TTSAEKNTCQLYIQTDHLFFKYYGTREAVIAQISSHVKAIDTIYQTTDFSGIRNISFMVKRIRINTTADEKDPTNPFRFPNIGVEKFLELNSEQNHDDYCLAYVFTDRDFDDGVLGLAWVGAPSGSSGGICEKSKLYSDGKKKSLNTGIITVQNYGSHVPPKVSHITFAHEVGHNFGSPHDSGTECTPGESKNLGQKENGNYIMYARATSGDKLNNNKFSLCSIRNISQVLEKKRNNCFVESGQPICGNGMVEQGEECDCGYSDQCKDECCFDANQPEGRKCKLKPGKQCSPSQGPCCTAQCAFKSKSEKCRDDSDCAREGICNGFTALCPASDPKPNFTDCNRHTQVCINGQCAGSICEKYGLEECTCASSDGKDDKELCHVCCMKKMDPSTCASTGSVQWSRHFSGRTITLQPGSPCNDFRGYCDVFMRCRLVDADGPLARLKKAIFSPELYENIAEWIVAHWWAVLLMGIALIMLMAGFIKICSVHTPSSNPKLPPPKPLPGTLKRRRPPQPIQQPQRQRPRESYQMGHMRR
ADAM17 inh = ADAM17 inhibitors, primary screen, biochemical, QFRET; hit rate 0.83% among 370,000; inhibition, % at 6.95 µM; Disintegrin and metalloproteinase domain-containing protein 17 (Homo sapiens), P78536; recombinant ADAM17, EDANS/DABCYL FRET peptide cleavage;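 active = inhibition above the mean of compounds lying between control limits plus 3 SD, set per campaign, cut at about 8.5% in these data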;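 also: 0% = DMSO-only wells as the low control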
FGF22 binding = binders of human FGF22 protein, primary screen, FGF22 synaptogenesis inhibitor project, biophysical, thermal shift, single point; Fibroblast growth factor 22 (Homo sapiens), Q9HCT0; hit rate 1.5% among 340,000; recombinant FGF22 thermal shift, SYPRO orange fluorescence; percent of sucrose octasulfate shift, DMSO zero; activity (Tm shift, normalised), % at 9.99 µM;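 active = mean Tm shift, scaled 0 neutral to 100 positive control, at about 1.3% or above, every replicate too, limit read from the data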
Ecoli rRNA inh = reduced GFP signal of wild-type E. coli, primary screen, bacterial rRNA inhibitor project, GFP/RFP fluorescence, OD600, single point | E. coli WT GFP vs humanized-ribosome RFP mutants, 24 h; hits give low values; DMSO median 0, no signal -100 | GFP signal change (wild-type ribosome), % (no concentration beside the values) | hit rate 1.6% among 350,000 | AID 720706, 2013;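 active = significant combined selectivity score with lowered wild-type GFP, culture density cut under 30%, mutant RFP and density less affected; inactive = any of these conditions unmet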
KLK7 zymogen act = proKLK7 zymogen activators, primary screen, biochemical, fluorescence intensity; purified proKLK7, EDANS-DABCYL substrate fluorescence; 100% is mature enzyme control, 0% vehicle; hit rate 0.9% among 370,000; activation, % at 7 µM; AID 652039, 2013; Kallikrein-7 (Homo sapiens), P49862;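 active = activation above the mean of all tested compounds plus 3 SD, computed per campaign excluding outliers beyond control limits, cut at about 13% in these data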
KLK7 act conf = proKLK7 zymogen activators, confirmation, biochemical, fluorescence intensity, triplicate. shares compounds with KLK7 zymogen act. purified proKLK7, EDANS-DABCYL substrate fluorescence; scaled: vehicle 0, mature enzyme 100. activation, % at 7 µM. hit rate 68% among 3,200. AID 686949, 2013;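 active = activation, as change over the incubation, above the mean of all tested compounds plus 3 SD, cut at about 13% in these data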
EDANS-DABCYL int = EDANS-DABCYL substrate optical interference, artefact control for kallikrein-7 zymogen activator project, biochemical, fluorescence intensity, high throughput | shares compounds with KLK7 zymogen act | no enzyme, 4 h; solvent 0%, active enzyme control 100% | activation, % at 7 µM | hit rate 80% among 3,200 | AID 686952, 2013;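 active = activation above the all-compound mean plus 3 SD, ignoring values outside control-based bounds, cut at about 4.8% in these data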;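 also: value is the 4 h activation minus the activation read at time zero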
The depositor's hits bear a star; i = inactive; / = not tested or not shown. Compounds with a hit are over-represented: about 3.8% of the library has one in this group of screens.

SMILES	ADAM10 inh	ADAM17 inh	FGF22 binding	Ecoli rRNA inh	KLK7 zymogen act	KLK7 act conf	EDANS-DABCYL int
O=C(C[C@H]1C[C@H]2c3cc(NC(=O)c4ccc5c(c4)OCO5)ccc3O[C@H]2[C@H](CO)O1)NC1CCCC1	/	/	0	-2	/	/	/
Cc1nn(CCOc2cccc(Cl)c2)c(C)c1[N+](=O)[O-]	14	-3	0	3	0	/	/
O=C(Nc1ccccc1)Nc1ccc2c(c1)[C@H]1C[C@@H](CC(=O)N3CCOCC3)O[C@H](CO)[C@H]1O2	/	/	0	0	/	/	/
CC(C)c1cn(CC[C@@H]2CC[C@H](NC(=O)C3CCOCC3)[C@@H](CO)O2)nn1	/	/	/	2	/	/	/
Cc1cc2nc(-c3ccc[nH]c3=O)[nH]c2cc1C	i	i	1	-4	68*	64*	71*
OC[C@@H]1[C@H](c2ccc(/C=C/c3ccccc3)cc2)[C@@H]2CN(Cc3ccncc3)CCCCN12	/	/	0	-58	/	/	/
O=C(COc1ccc2cc(-c3ccccc3)c(=O)oc2c1)NCC1CCC(C(=O)O)CC1 (stereo unspecified)	i	i	/	/	21*	60*	72*
CCCNC(=O)C[C@@H]1C[C@H]2c3cc(NC(=O)Cc4ccncc4)ccc3O[C@H]2[C@H](CO)O1	/	/	0	0	/	/	/
NC(=O)COc1ccc2cc(-c3ccccc3)c(=O)oc2c1	i	i	0	21	59*	63*	64*
N#Cc1ccc(-c2ccc3c(c2)[C@H]2[C@H](CCN2Cc2ccc4c(c2)OCO4)[C@H](CO)N3)cc1	/	/	0	27	/	/	/
COc1ccccc1CNC(=O)CN1C(=O)c2cccc(N)c2C1=O	i	-214	42	6	50*	-1	44*
O=c1c2cc(N3CCOCC3)ccc2[nH]c(=S)n1CCCN1CCCCCC1	-139	-43	/	/	104*	44*	41*
CCC(C(=O)OCC(=O)Nc1c(C)n(C)n(-c2ccccc2)c1=O)c1ccccc1 (stereo unspecified)	0	2	/	/	0	/	/
Cc1ccc(Cn2c(=S)[nH]c3ccc(N4CCOCC4)cc3c2=O)o1	-187	-35	/	/	45*	101*	105*
O=C(c1cc2c(ccc3ccccc32)oc1=O)N1CCN(CCO)CC1	i	-322	0	2	26*	9	9.8*
COCC#Cc1cnc2c(c1)C(=O)N([C@H](C)CO)C[C@H](C)[C@@H](CN(C)C(=O)Cc1cccnc1)O2	/	/	0	2	/	/	/
NC(CCc1ccccc1)c1csc(NC(=O)NCCc2ccccc2)n1 (stereo unspecified)	1	0	0	-1	1	/	/
C=CCOC(=O)COc1ccc2c(C)c(CC)c(=O)oc2c1	i	-203	/	/	27*	11	13*
COCCCNC(=O)c1c(N)n(-c2cccc(S(N)(=O)=O)c2)c2nc3ccccc3nc12	i	i	/	/	20*	-20	-66
CS(=O)(=O)NN1C(=O)c2ccccc2NC1c1ccccc1 (stereo unspecified)	i	-219	0	7	79*	10	15*
CC1(C)CC(=O)c2cc(OCC(=O)N3CCOCC3)ccc2O1	i	-334	/	/	44*	71*	81*
CCOC(=O)c1cc(-c2ccccc2)nc2ccc(C)cc12	-60	-15	0	3	-6	/	/
Cc1ccc(C2(CCNCc3ccco3)CCOC(C(C)C)C2)cc1 (stereo unspecified)	-12	-6	0	1	1	/	/
COc1ccc(OC)c(N=c2oc3cc(O)ccc3cc2C(N)=O)c1	i	-414	/	/	14*	12	15*
CCNS(=O)(=O)c1ccc2c3c(cccc13)C(=O)N2	i	-441	/	/	86*	68*	82*
SMILES	ADAM10 inh	ADAM17 inh	FGF22 binding	Ecoli rRNA inh	KLK7 zymogen act	KLK7 act conf	EDANS-DABCYL int
CN1C(=O)c2ccccc2N(C)C1c1cccc(O)c1 (stereo unspecified)	i	i	0	3	50*	32*	35*
Nc1nn2cc(-c3ccccc3)nc2c2ccccc12	i	i	1	-41*	66*	55*	53*
CN1C(=O)c2cc(NC(=O)c3ccc(C#N)cc3)ccc2OC[C@H]2O[C@@H](CC(=O)NCc3ccc4c(c3)OCO4)CC[C@@H]21	/	/	0	-5	/	/	/
CCCCn1c(=NC(=O)c2ccco2)c(C(=O)OCC)cc2c(=O)n3cccc(C)c3nc21	i	i	0	-4	18*	2	-1
CCCCNC(=O)C1C(c2ccc(C(F)(F)F)cc2)=Nc2ccccc2N1C(=O)c1ccc2nc(C)[nH]c2c1 (stereo unspecified)	-68	-10	0	1	92*	-142	-108
COc1cccc(OC)c1C(=O)Nc1nc2cc3c(cc2s1)OCO3	-79	-29	0	18	19*	-13	-12
CCN(CC)C(=O)[C@H]1C[C@H](CC(=O)NCCCN(C)C)C(=O)N2CCc3c([nH]c4cc(-c5ccco5)ccc34)[C@]12C	-305	-69	0	8	90*	73*	84*
C[C@@H]1CN(C)C(=O)c2cc(N)ccc2O[C@@H]1CN(C)S(C)(=O)=O	/	/	/	2	/	/	/
C[C@@H]1CCCCO[C@@H](CN(C)C(=O)Cc2ccccc2)[C@H](C)CN([C@H](C)CO)C(=O)c2cc(NC(=O)CCC(F)(F)F)ccc2O1	/	/	0	3	/	/	/

Screening results (PubChem BioAssay)
